# Test results published in the supplement of paper PMC13380429.
# Where a name gives a salt, the structure may show the parent alone.
# Tests used:
# [1] = tested on: Vero E6 infected with SARS-CoV-2; assay: morphology score (similarity to uninfected cells); higher = more like uninfected cells; details: 24 h
# [2] = tested on: Vero E6 infected with SARS-CoV-2; assay: SARS-CoV-2 infection rate relative to infected DMSO; higher = more infection, active = 60 or less; details: 24 h
SMILES,morphology score [1],SARS-CoV-2 infection rate [2]
COc1ccc2c(NC(=O)Nc3cccc(C(F)(F)F)n3)ccnc2c1 (10 µM),-0.049,101% (inactive)
CCCCc1nc(-c2ccc(OCCCN(CC)CC)cc2)cn1-c1ccc(Oc2ccc(Cl)cc2)cc1 [azeliragon] (0.833333 µM),0.129,93% (inactive)
NS(=O)(=O)c1cc(Cl)c(Cl)c(S(N)(=O)=O)c1 [diclofenamide] (10 µM),0.298,84.5% (inactive)
CN1CCCN=C1COC(=O)C(O)(c1ccccc1)C1CCCCC1 (stereo not drawn) [oxyphencyclimine] (10 µM),0.0243,101% (inactive)
COC(=O)c1cc(OC)c2c(c1-c1c(C(=O)OC)cc(OC)c3c1OCO3)OCO2 [bifendate] (10 µM),0.0714,108% (inactive)
CN1CC[C@@H]2CN3CCc4cccc(c43)[C@@H]2C1 (10 µM),-0.0541,108% (inactive)
C[C@@H]1C[C@@H]([C@H](O)CC2CC(=O)NC(=O)C2)C(=O)[C@@H](C)C1 [cycloheximide] (10 µM),0.392,69% (inactive)
c1cnc(SCc2cccnc2)nc1 [tasuldine] (10 µM),0.175,99.5% (inactive)
CNCCc1cnc[nH]1 [N-alpha-methylhistamine-dihydrochloride] (10 µM),-0.0409,110% (inactive)
CCCCCCCN(CC)CCC[C@@H](O)c1ccc(NS(C)(=O)=O)cc1 (racemic) [ibutilide] (10 µM),0.189,107% (inactive)
Nc1ccn([C@@H]2O[C@H](CO)[C@@H](O)[C@@H]2O)c(=O)n1 [cytarabine] (0.833333 µM),0.0731,97% (inactive)
COc1ccc(S(=O)(=O)N2CCCN(S(=O)(=O)c3ccc(OC)c(OC)c3)CC2)cc1OC (10 µM),0.209,106% (inactive)
Cc1cccc(CN2CCN(C(c3ccccc3)c3ccc(Cl)cc3)CC2)c1 (stereo not drawn) [meclizine] (10 µM),0.0755,108% (inactive)
CCn1nc(C(=O)O)c(=O)c2cc3c(cc21)OCO3 [cinoxacin] (10 µM),-0.0392,104% (inactive)
CC(C)OC(=O)C(C)(C)Oc1ccc(C(=O)c2ccc(Cl)cc2)cc1 [fenofibrate] (10 µM),0.0415,101% (inactive)
C#C[C@]1(O)CC[C@H]2[C@@H]3CCC4=CC(=O)CCC4=C3C=C[C@@]21CC [gestrinone] (10 µM),0.0853,103% (inactive)
O=C(O)c1ccc(Nc2ncc3c(n2)-c2ccc(Cl)cc2C(c2c(F)cccc2F)=NC3)cc1 (10 µM),0.00168,109% (inactive)
C[C@@H](CN)CC(=O)O [3-methyl-GABA] (10 µM),0.0225,102% (inactive)
O=C(Nc1cc(C(F)(F)F)cc(C(F)(F)F)c1)Nc1c(Br)cc(Br)cc1-c1nnn[nH]1 (10 µM),0.192,104% (inactive)
N#CC(c1ccnc(OCc2ccc(CN3CCOCC3)cc2)n1)c1nc2ccccc2s1 (stereo not drawn) (10 µM),0.195,99.5% (inactive)
CC1CC(OC(=O)C(O)c2ccccc2)CC(C)(C)N1C (stereo not drawn) [eucatropine] (10 µM),-0.104,115% (inactive)
COc1ccc(COc2ccc(Cc3cnc(N)nc3N)cc2OC)cc1 (10 µM),-0.072,112% (inactive)
C[C@]12CCC(=O)C=C1CC[C@@H]1[C@@H]2CC[C@@]2(C)[C@H]1CC[C@]2(O)C(=O)CO [cortodoxone] (10 µM),0.0341,98% (inactive)
CCO[C@@H](Cc1ccc(OCCc2ccc(OS(C)(=O)=O)cc2)cc1)C(=O)O [tesaglitazar] (10 µM),0.194,110% (inactive)
CONC(=N)c1ccc(-c2ccc(-c3ccc(C(=N)NOC)cc3)o2)cc1 [pafuramidine] (10 µM),0.0672,106% (inactive)
Cc1cccc(Nc2cc(Cl)nc(SCC(=O)O)n2)c1C [pirinixic-acid] (10 µM),0.0216,108% (inactive)
C=CCSCC1Nc2cc(Cl)c(S(N)(=O)=O)cc2S(=O)(=O)N1 (stereo not drawn) [althiazide] (10 µM),-0.00232,98% (inactive)
O=C(NCc1ccc(Oc2ccccc2)cc1)c1nc(-c2cc(Br)c(O)c(Br)c2)no1 (0.833333 µM),0.0493,100% (inactive)
Clc1ccc(C(Cn2ccnc2)OCc2csc3c(Cl)cccc23)c(Cl)c1 (stereo not drawn) [sertaconazole] (10 µM),0.201,104% (inactive)
